In PubChem BioAssay:
Unmarked numbers belong to inactive results. How the calls were made is not given here.

These molecules were tested against Pantothenate synthetase (Mycobacterium tuberculosis (strain ATCC 25618 / H37Rv)) (UniProt P9WIL5) (assay: Recombinant Mtb pantothenate synthetase (PanC) inhibitors, coupled enzyme, confirmatory (AID 375;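 further: 0% = full reaction with vehicle and 100% = no enzyme background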)). Details: coupled enzyme assay; at 10 µM, stronger effect = higher value.
Pantothenate synthetase (Mycobacterium tuberculosis (strain ATCC 25618 / H37Rv)), sequence (P9WIL5 whole entry, looked up): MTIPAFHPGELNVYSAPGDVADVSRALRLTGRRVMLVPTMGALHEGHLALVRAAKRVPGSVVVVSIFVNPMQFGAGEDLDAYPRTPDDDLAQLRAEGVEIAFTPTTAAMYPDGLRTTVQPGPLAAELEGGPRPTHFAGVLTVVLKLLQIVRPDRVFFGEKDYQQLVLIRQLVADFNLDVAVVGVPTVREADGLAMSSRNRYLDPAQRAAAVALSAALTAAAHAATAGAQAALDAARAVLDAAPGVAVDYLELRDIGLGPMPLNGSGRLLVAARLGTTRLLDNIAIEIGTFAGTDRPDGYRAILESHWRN

Row | SMILES | inhibition [%]
1 | Cc1ccc(-c2cc(C(=O)NCCN3CCOCC3)no2)cc1 | 3
2 | O=C(NCc1ccco1)c1noc2c1CCCCC2 | 12
3 | Cc1ccnc(NC(=O)Nc2ccc(F)cc2)c1 | 0
4 | CN(C)c1nc(OCCOC(=O)Nc2ccc(Cl)cc2Cl)nc(N(C)C)n1 | 0
5 | O=C(Cn1nc(Cc2cccnc2)c2ccccc2c1=O)NCC1CCCO1 (configuration not stated) | 0
6 | O=c1[nH]c2ccccc2n1CCCN1CCN(C(c2ccccc2)c2ccccc2)CC1 | 1
7 | Cc1cc(C)c2c(n1)nn1c(C3CC3)cc(C(F)(F)F)nc21 | 5
8 | CCN(Cc1ccccc1)C(c1ccncc1)c1nnnn1C(C)(C)C (configuration not stated) | 0
9 | CCNc1ccc2c(Cl)cc(=O)oc2c1 | 5
10 | CCc1nnc(NC(=O)c2cc3ccccc3oc2=O)s1 | 2
11 | CCOC(=O)CSC1=C(C#N)C(c2ccc3c(c2)OCO3)CC(=O)N1 (configuration not stated) | 0
12 | CN(C)c1ccc(O)c2c1CC1CC3[C@@H](N(C)C)C(=O)C(C(N)=O)=C(O)[C@]3(O)C(=O)C1=C2O (some centres not stated) | 0
13 | COc1ccc2[nH]c(=O)c(CN(C(=O)c3cccnc3)c3ccccc3OC)cc2c1 | 1
14 | O=C(Nc1ccc(Cl)cc1C(=O)Nc1ccncc1)c1ccco1 | 4
15 | CN1CCN(CCCNC(=O)Cn2ncc3c4ccccc4n(C)c3c2=O)CC1 | 0
16 | Cn1c2ccccc2c2c(C(=O)NCCCN3CCCC3=O)cn(C3CCCCC3)c(=O)c21 | 8
17 | O=C(CCN1CCc2ccccc2C1)Nc1ccc2c(c1)OCO2 | 0
